Screens (PubChem BioAssay)
S2 tox: Viability Counterscreen for Primary qHTS for Inhibitors of ATXN expression | S2 cells (HEK-293 line with an ATXN2-luciferase reporter) viability, CellTiter-Fluor protease fluorescence, 24 h | Potency, µM (doses to about 56.7 µM), hits mostly cytotoxic | hit rate 0.49% among 400,000; note: nearly all actives have a fitted effect of over 40% in size
HT1080NT lethal: qHTS for induction of synthetic lethality in tumor cells producing 2HG: qHTS for the HT-1080-NT fibrosarcoma cell line; AID 686970, 2013; hit rate 1.6% among 360,000; HT-1080-NT fibrosarcoma viability, CellTiter-Glo ATP luminescence, 48 h; Potency, µM (highest dose often 46.1 µM), for the others: at the top dose activity, negative = less viability, hits mostly cytotoxic;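 note: NT is the 2HG producing partner of a matched IDH1 knockdown line; 0% = DMSO-treated cells and -100% = media-only wells without cells; nearly all actives have a fitted effect of over 55% in size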
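Viability by CellTiter-Glo luminescence after 48 h compound exposure at 37C of HT-1080-NT cells (750/well, RPMI, 5% FBS). % activity scaled between DMSO wells and medium-only wells, then curve-fitted and categorized by curve class.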
TGFb inhibitor: qHTS for Inhibitors of TGF-b; HepG2 CAGA-GFP TGF-b/SMAD3 reporter, GFP fluorescence, 18 h; TGF-beta stimulated, 500 pg/mL final; Potency, µM (doses to about 46.1 µM), inactives show top-dose activity, negative = inhibition, actives largely listed as inhibitors; hit rate 1.2% among 410,000; AID 588855, 2011; note: % is set by controls: 0 for no effect and ±100 for the full control effect; nearly all actives have a fitted effect of over 65% in size
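HEPG2 CAGA-GFP reporter cells (1000/well, DMEM with 1% FBS) received compounds, then recombinant TGF-beta at 500 pg/mL final for 18 hours at 37 degrees C. Per-cell GFP summed per well was normalised to unstimulated and stimulated DMSO controls before curve fitting.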
HT1080 IDH1KD tx: qHTS for induction of synthetic lethality in tumor cells producing 2HG: qHTS for the HT-1080-IDH1KD cell line; HT-1080 IDH1 knockdown viability, ATP luminescence, 48 h; Potency, µM (highest dose often 46.1 µM), for the others: at the top dose activity, negative = toxicity, usual class: cytotoxic; hit rate 2% among 360,000; AID 686971, 2013;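 note: 0% = DMSO wells and -100% = cell-free medium wells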
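HT-1080-IDH1KD cells (IDH1 knocked down), 750/well in RPMI with 5% FBS, treated with compound 48 h at 37 degrees C. Viability by CellTiter-Glo luminescence, normalised to DMSO and no-cell wells; concentration-response curves classed.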
HepG2 tox: qHTS for Inhibitors of TGF-b: Cytotox Counterscreen. HepG2 CAGA-GFP viability, ATP luminescence, 18 h. Potency, µM (doses to about 46.1 µM), inactives show at the top dose activity change, negative = cytotoxicity, hits mostly cytotoxic. hit rate 0.76% among 410,000. AID 588856, 2011
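HepG2 CAGA-GFP cells (1000/well, DMEM with 1% FBS) received compound, then TGF-beta at 500 pg/mL final, and were incubated 18 hours at 37 degrees C. Viability was read by CellTiter-Glo luminescence. Media-only wells were set as complete cell-killing and DMSO as no toxicity.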
ATXN2 expr inh: Primary qHTS for Inhibitors of ATXN expression. AID 1745845, 2022. Potency, µM (series often up to 57 µM), without a hit: at the highest dose activity change, negative = inhibition, usual class: inhibitors. hit rate 0.72% among 360,000. HEK-293 ATXN2-luciferase reporter, luminescence, 24 h; note: % is set by controls: 0 for no effect and ±100 for the full control effect; nearly all actives have a fitted effect of over 55% in size
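qHTS (up to 57 uM final) was run with 24 h compound exposure of reporter cells at 37 °C. Each well was multiplexed: SteadyGlo luminescence measured ATXN2-luciferase expression after a fluorogenic Gly-Phe-AFC viability readout (25 uM final).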
An asterisk follows results filed as active; i = inactive; ? = inconclusive; / = no result given; ! = not active in a repeat; [ ] = remark or other dose. Hits are enriched below; roughly 3.9% of the tested compounds scored in any of these assays. Calls come from the whole dose curve; as a rule, active = well fitted curve in the direction sought with a large enough effect; inconclusive = small, poorly fitted or top-dose-only effect, or another doubt; inactive = no such curve, though single readings can be large; an effect the other way counts as inactive or inconclusive. Potency is the fitted concentration of half-maximal effect.

SMILES | S2 tox | HT1080NT lethal | TGFb inhibitor | HT1080 IDH1KD tx | HepG2 tox | ATXN2 expr inh
COC(=O)c1ccccc1-c1cc(C)cc2c1OC(CNC(=O)c1cc(C)on1)C2 (stereo unspecified) | i | / | / | / | / | /
O=C(CCl)Nc1ccc(N=Nc2ccccc2)cc1 | 20µM* | ? | ? | -3% | 22µM* | /
CC[Si](CC)(CC)O[C@H]([C@@H](C)COCOC)[C@@H](C)COCc1ccc(OC)cc1 | / | / | -4% | / | 2% | /
Cc1ccc(NC(=O)C(=O)NCC(c2ccc3c(c2)OCO3)N2CCN(C)CC2)c(C)c1 (stereo unspecified) | i | / | 13% | / | -12% | -8%
COc1ccc(-c2cn3nc4c(nc3n2)CCCC4)cc1 | / | 7% | 14% | 11% | 0% | 16µM*
COc1cc([N+](=O)[O-])cc(/C=N/NC(=O)c2cncc(Br)c2)c1O | i | -3% | ? | -4% | -96% | /
CCc1ccc(-n2nc3cc(C)c(NC(=O)c4cc(OC)cc(OC)c4)cc3n2)cc1 | i | / | 1% | / | -4% | 17%
Clc1nc(CN2CCCCC2)nc2sc3c(c12)CCCC3 | ? | -18% | 25µM* | -6% | -39% | /
Cc1ccc(S(=O)(=O)Nc2ccccc2NS(=O)(=O)c2ccc(C)cc2)cc1 | i | -30% | ? | -21% | -36% | -8%
CCN1CCC(n2cc(CNc3cc(Cl)c4ncc(C#N)c(Nc5ccc(F)c(Cl)c5)c4c3)nn2)CC1 | / | / | / | / | / | -19%
CCN1CCCC1CNC(=O)c1cnn(-c2ncc(C)c(-c3ccc(F)cc3)n2)c1C(C)C (stereo unspecified) | i | / | / | / | / | /
Cc1cc(N2CCN(C)CC2)nc2ccc(NC(=S)N3CCN(c4cccc(Cl)c4)CC3)cc12 | i | -1% | 0% | -9% | 5% | -23%
COc1ccc(C(=O)NCCCNC(=O)c2cnccn2)cc1Br | i | 0% | 3% | 14% | 8% | 2%
Cc1cc(Br)ccc1OCCCCN1CCCCC1 | i | 21µM* | -13% | ? | -29% | -20%[11.3 µM]
COc1cc2c(NC3CCN(C)CC3)nc(N3CCCCC3)nc2cc1OCCOCCN1CCCC1 | / | / | ? | / | -2% | /
Cc1cc(C)c(NC(=O)CCN2C(=O)c3ccccc3Sc3ncccc32)c(C)c1 | i | / | ? | / | -26% | 3%
COc1cccc2cc(C(=O)Nc3ccc(CC(=O)O)cc3)c(=O)oc12 | i | / | -3% | / | -6% | 3.5µM*
COc1cccc(N=NC2C(=O)N(C(N)=S)N=C2C)c1 (stereo unspecified) | i | 26µM* | 1% | -6% | 5% | 74%
COc1ccc(CNCC(O)(c2ccc(Cl)cc2)c2ccc(Cl)cc2)cc1OC | ? | ? | ? | ? | 22µM* | ?
O=C(N/N=C/c1cc([N+](=O)[O-])ccc1O)c1cccc(N2CCCC2=O)c1 | ? | ? | 4% | ? | -16% | 18µM*
Cc1cc(C)c(S(=O)(=O)NCC(c2ccco2)N2CCN(c3ccccc3)CC2)c(C)c1 (stereo unspecified) | / | / | -7% | / | -22% | /
Cc1ccc2nc3n(c(=O)c2c1)-c1cc2ccccc2cc1C(=O)NC3Cc1ccc(O)cc1 (stereo unspecified) | ? | 9.2µM* | ? | 13µM* | -2% | ?
Cc1ccc(NC(=O)c2nc(S(=O)(=O)Cc3ccccc3F)ncc2Cl)cc1C | / | / | ? | / | -59% | /
Cc1cc(C2=NNC(=NC3CC3)SC2)c(C)n1Cc1ccco1 | ? | 7.3µM* | ? | 7.3µM* | -41% | ?
Cc1ccc(NC(=S)N=Nc2c(O)[nH]c3ccccc23)cc1 | ? | ? | 4µM* | ? | -39% | ?
SMILES | S2 tox | HT1080NT lethal | TGFb inhibitor | HT1080 IDH1KD tx | HepG2 tox | ATXN2 expr inh
COC1=C(Nc2ccc(OC)cc2)C(=O)C(OC)=C(Nc2ccc(OC)cc2)C1=O | i | 6% | 9% | 14% | 3% | -10%
Oc1ccccc1-c1nc2cnccn2c1Nc1ccc(Cl)cc1 | ? | / | 6.3µM* | / | -106% | ?
Cc1ccc(-c2cc(=O)c3cc(C)ccc3[nH]2)cc1 | i | ? | -9% | 21µM* | -25% | -29%
COC(=O)c1c(-c2cccs2)csc1NC(=O)COc1ccc(C(C)C)cc1 | / | / | / | / | -1% | /
COc1ccc(-c2c(C)c3ccc(O)c(CN4CCC(C)CC4)c3oc2=O)cc1OC | / | / | -25% | / | -6% | -19%
O=C1CC(N(CCc2ccccc2)C(=S)Nc2ccccc2)C(=O)N1c1ccc(Br)cc1 (stereo unspecified) | ? | 16µM* | ? | ? | 2.2µM* | ?
CCOC(=O)C(=O)Nc1nnc2n1CCS2 | / | / | ? | / | -2% | /
O=C(Cc1ccc2c(c1)OCCO2)N/N=C/c1ccco1 | i | 4% | 4% | 0% | -13% | /
Cc1ccccc1CNC(=O)Nc1ccc2c(c1)N(C)C(=O)c1ccccc1S2 | / | / | 7.1µM* | / | -33% | /
COc1ccc2c(c1)C(C)=CC(C)(C)N2S(=O)(=O)c1ccc(C)cc1 | ? | 0.92µM* | ? | 0.92µM* | -9% | ?
CCOC(=O)c1c(C)[nH]c(C)c1S(=O)(=O)NCC(=O)NCc1ccccc1C | i | / | 0% | / | 0% | -3%
Cc1cnc(C(=O)Nc2cccc3cccnc23)cn1 | ? | ? | 2.8µM* | ? | -89% | ?
CCCN1CNc2c(c(=O)[nH]c(=S)n2CCc2ccccc2OC)C1 | / | 7% | / | 0% | / | /
COc1ccc(OC)c(C(=O)c2c(N)c(-c3nc(-c4ccc(C)c(C)c4)cs3)c3ccccn23)c1 | i | / | 2% | / | 5% | 13%
CCC(=O)NNc1ncnc2c1cnn2-c1ccc(C)c(Cl)c1 | i | / | 18% | / | 12% | 28%
